The values below come from PubChem BioAssay (NCATS).

The test system of one experiment is MCC-26. The experiment in a line: qHTS assay to identify novel small-molecules to repurpose for Merkel cell carcinoma treatment (AID 1296009). Further: nearly all actives have a fitted effect of over 60% in size. To be noted: MCC and control cell lines, CellTiter-Glo viability, 72 h; series mostly up to 46 µM. Summed up:
(§1)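 qHTS format: cells treated with library compounds in DMSO across 8 (NPC) or 11 (MIPE) concentrations. Readout after 72 hr at 37 degree celsius was CellTiter-Glo luminescence.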
In general terms: In qHTS, concentration-response curves come from the screen itself.

The subject of a further experiment is MKL-1. The experiment is described as above. To be noted: MCC and control cell lines, CellTiter-Glo viability, 72 h; series mostly up to 46 µM. In short, it runs like this:
as §1
On the technique in general: ATP-based viability assays read luminescence as a measure of living cells.

The test system of the next experiment is MKL-2. The description is as above. As to conditions: MCC and control cell lines, CellTiter-Glo viability, 72 h; series mostly up to 46 µM. In short, it runs like this: as §1
The next experiment has as its system NIH3T3. The description is as above. To be noted: MCC and control cell lines, CellTiter-Glo viability, 72 h; at 44.8 µM (top of the series) unless noted. Summed up: as §1
The next experiment relates to UISO. The description is as above. To be noted: MCC and control cell lines, CellTiter-Glo viability, 72 h; series mostly up to 46 µM. In short, it runs like this:
as §1

The next experiment relates to WaGa. The experiment is described as above. As to conditions: MCC and control cell lines, CellTiter-Glo viability, 72 h; series mostly up to 46 µM. Summed up:
as §1

The test system of a further experiment is C33A. The experiment can be described thus: Primary qHTS to identify gynecologic anti-cancer compounds using libraries of approved drugs and bioactive compounds (AID 1345084). Further: nearly all actives have a fitted effect of over 55% in size. To be noted: Gynecologic cancer cell panel viability, ATPlite luminescence, 48 h; series mostly up to 57.5 µM. In short, it runs like this:
(§2)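 Five-point cytotoxicity, 48 h drug exposure at 37 C, 5% CO2, on cells seeded 16 h beforehand. ATP content read by ATPlite luminescence.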

Another experiment relates to CAOV3. The experiment is described as above. As to conditions: Gynecologic cancer cell panel viability, ATPlite luminescence, 48 h; series mostly up to 57.5 µM. Summed up:
as §2

The test system of the next experiment is CASKI. The experiment is described as above. As to conditions: Gynecologic cancer cell panel viability, ATPlite luminescence, 48 h; series mostly up to 57.5 µM. In short, it runs like this:
as §2

The next experiment relates to Es-2. Described as above. To be noted: Gynecologic cancer cell panel viability, ATPlite luminescence, 48 h; series mostly up to 57.5 µM. In short, it runs like this:
as §2

In a further experiment the test system is HeLa. Described as above. As to conditions: Gynecologic cancer cell panel viability, ATPlite luminescence, 48 h; series mostly up to 57.5 µM. In short, it runs like this: as §2
For a further experiment, the system named is Hek293T. The description is as above. To be noted: Gynecologic cancer cell panel viability, ATPlite luminescence, 48 h, control line for the selectivity index; series mostly up to 57.5 µM. Summed up: as §2
A further experiment has as its system JEG-3. The description is as above. As to conditions: Gynecologic cancer cell panel viability, ATPlite luminescence, 48 h; series mostly up to 57.5 µM. In short, it runs like this: as §2
Another experiment relates to OV90. Described as above. As to conditions: Gynecologic cancer cell panel viability, ATPlite luminescence, 48 h; series mostly up to 57.5 µM. In short, it runs like this: as §2
For another experiment, the system named is PA-1. The experiment is described as above. As to conditions: Gynecologic cancer cell panel viability, ATPlite luminescence, 48 h; series mostly up to 57.5 µM. Summed up:
as §2

Another experiment deals with SKOV3. The description is as above. As to conditions: Gynecologic cancer cell panel viability, ATPlite luminescence, 48 h; series mostly up to 57.5 µM. In short, it runs like this: as §2
In a further experiment the test system is Tov-21-G. The experiment is described as above. As to conditions: Gynecologic cancer cell panel viability, ATPlite luminescence, 48 h; series mostly up to 57.5 µM. In short, it runs like this: as §2
In another experiment the test system is Tov112D. Described as above. As to conditions: Gynecologic cancer cell panel viability, ATPlite luminescence, 48 h; series mostly up to 57.5 µM. In short, it runs like this: as §2
Experiment [1] can be described thus: Drug repurposing screens with cells derived from glioblastoma tumor samples (AID 1345199). Further: nearly all actives have a fitted effect of over 40% in size. Further: potency means the concentration at half of the fitted maximal effect. To be noted: GBM patient neurospheres viability, ATP luminescence, 48 h. Summed up: (§3)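 Four patient lines of CD133+ GBM neurospheres were screened at several concentrations; hits were retested in those lines plus three slower-growing GBM lines, using 48-hour treatment and ATP-based viability.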

The next experiment has as its system astro. Described as above. As to conditions: viability, ATP luminescence, 48 h; series mostly up to 45.9 µM. In short, it runs like this: as §3
The mark [2] stands for this setting: at 45.9 µM (top of the series), tumour line B.
[3] abbreviates: at 45.9 µM (top of the series), tumour line D.
The mark [4] stands for this setting: at 46 µM (top of the series), tumour line A.
Where [5] appears, read: at 46.1 µM (top of the series), tumour line C.

Records with an inconclusive call do not appear. Calls of active or inactive are those of the source. The call rests on the fitted dose curve; in most records, active means well fitted curve in the direction sought with a large enough effect; inconclusive means small, poorly fitted or top-dose-only effect, or another doubt; inactive means no such curve, though single readings can be large; an effect the other way counts as inactive or inconclusive.
On the % scale 0 is the no-effect control and ±100 the full control effect.

As to `NCCCC(O)(P(=O)(O)O)P(=O)(O)O`, the Potency entry in the experiment with MCC-26, in the experiment with MKL-1, in the experiment with MKL-2, in the experiment with UISO, in the experiment on WaGa and in the experiment with C33A was “inactive” throughout. Besides, the Potency entry with CAOV3, in the experiment on CASKI, in the experiment with Es-2, in the experiment on HeLa, in the experiment on Hek293T and with JEG-3 was “inactive” each time. The Potency entry in the experiment with OV90, in the experiment on PA-1, in the experiment with SKOV3, with Tov-21-G, in the experiment on Tov112D and in the experiment on astro was “inactive” each time. In addition, in the experiment with NIH3T3, the molecule was classed as inactive. Besides, the activity, negative = cell killing in experiment [1] (setting [2]) was -8.76% (inactive); in experiment [1] (setting [3]), 1.9% (inactive); in experiment [1] (setting [4]), -6.09% (inactive); in experiment [1] (setting [5]), -10.2% (inactive).

In the case of `CCCOc1ccc(C(=O)OCCN(CC)CC)cc1N`, the Potency entry in the experiment on MCC-26, in the experiment with MKL-1, with MKL-2, with UISO, in the experiment with WaGa and with C33A was “inactive” each time. The Potency entry with CAOV3, with CASKI, with Es-2, in the experiment on HeLa, with Hek293T and with JEG-3 was “inactive” throughout. In addition, the Potency result in the experiment with OV90, in the experiment with PA-1, with SKOV3, with Tov-21-G, in the experiment on Tov112D and in the experiment with astro was “inactive” each time. Also, the result with NIH3T3 was inactive. Further, the activity, negative = cell killing in [1] (setting [5]) was -16.2% (inactive). Also, the Potency in [1] (tumour line A) was 14.1 µM (active).

For `COC(c1ccccc1)(c1ccccc1)[C@H](Oc1nc(C)cc(C)n1)C(=O)O`, the Potency entry in the experiment on MCC-26, with MKL-1, with MKL-2, with UISO, in the experiment with WaGa and with C33A was “inactive” in each case. The Potency result in the experiment on CAOV3, in the experiment on CASKI, in the experiment with Es-2, in the experiment on HeLa, with Hek293T and in the experiment on JEG-3 was “inactive” each time. Besides, the Potency result in the experiment with OV90, in the experiment on PA-1, in the experiment with SKOV3 and with astro was “inactive” each time. The molecule was called inactive with NIH3T3. Besides, the activity, negative = cell killing in [1] (setting [2]) was -11% (inactive); in [1] (setting [3]), -22.7% (inactive); in [1] (setting [4]), -16.8% (inactive); in experiment [1] (setting [5]) it was 2.92% (inactive).

For the molecule `C#CCN[C@@H]1CCc2ccccc21`, the Potency entry in the experiment with MCC-26, in the experiment with MKL-1, in the experiment with MKL-2, in the experiment on UISO, in the experiment with WaGa and with C33A was “inactive” in each case. The Potency entry in the experiment with CAOV3, in the experiment with CASKI, in the experiment with Es-2, with Hek293T, in the experiment on JEG-3 and with OV90 was “inactive” each time. Also, the Potency result in the experiment with PA-1, with SKOV3, with Tov-21-G, with Tov112D and in the experiment on astro was “inactive” each time. The molecule was called inactive in the experiment with NIH3T3. Besides, the activity, negative = cell killing in experiment [1] (setting [2]) was -8.4% (inactive); in experiment [1] (setting [3]) it was -8% (inactive); in [1] (setting [4]), -26% (inactive); in experiment [1] (setting [5]), -23.8% (inactive).

`CCn1cc(C(=O)O)c(=O)c2cc(F)c(N3CCNCC3)nc21`: the Potency entry in the experiment on MCC-26, in the experiment on MKL-1, in the experiment with MKL-2, in the experiment on UISO, in the experiment on WaGa and with C33A was “inactive” throughout. Moreover, the Potency entry in the experiment on CAOV3, in the experiment on CASKI, in the experiment on Es-2, in the experiment with HeLa, in the experiment with Hek293T and in the experiment on JEG-3 was “inactive” throughout. In addition, the Potency entry in the experiment on OV90, in the experiment with PA-1, in the experiment with SKOV3, in the experiment with Tov-21-G, in the experiment on Tov112D and in the experiment on astro was “inactive” each time. In the experiment on NIH3T3, the molecule was called inactive. For the same molecule, the activity, negative = cell killing in experiment [1] (at 20 µM (top of the series), tumour line C) is -1.66% (inactive); in experiment [1] (at 21.2 µM (top of the series), tumour line B) it was -1.31% (inactive); in [1] (at 21.2 µM (top of the series), tumour line D), -17.3% (inactive); in experiment [1] (at 21.3 µM (top of the series), tumour line A) it was -3.28% (inactive).
